Results taken from PubChem BioAssay.
Records with an inconclusive call do not appear. For some assays here: Entries with a potency or affinity are not part of this list. Activity calls are given as the source filed them.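 The calls were made as follows, unless noted: active = at least 20% inhibition of 6-phosphogluconate dehydrogenase activity; inactive = the rest.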 Peptide text beside a SMILES is read from it. * marks the point of attachment. For = O=C*

Assays:
[1] = target: 6-phosphogluconate dehydrogenase, decarboxylating (Homo sapiens) (UniProt P52209); test: 6PGD enzyme inhibitors, primary screen, biochemical, human, recombinant enzyme, NADPH absorbance (AID 1159550); conditions: recombinant 6PGD, NADPH absorbance 341 nm; at 10 µM; stronger effect = higher value
Chain of 6-phosphogluconate dehydrogenase, decarboxylating (Homo sapiens) (P52209 whole entry, looked up, the tested form may be a part): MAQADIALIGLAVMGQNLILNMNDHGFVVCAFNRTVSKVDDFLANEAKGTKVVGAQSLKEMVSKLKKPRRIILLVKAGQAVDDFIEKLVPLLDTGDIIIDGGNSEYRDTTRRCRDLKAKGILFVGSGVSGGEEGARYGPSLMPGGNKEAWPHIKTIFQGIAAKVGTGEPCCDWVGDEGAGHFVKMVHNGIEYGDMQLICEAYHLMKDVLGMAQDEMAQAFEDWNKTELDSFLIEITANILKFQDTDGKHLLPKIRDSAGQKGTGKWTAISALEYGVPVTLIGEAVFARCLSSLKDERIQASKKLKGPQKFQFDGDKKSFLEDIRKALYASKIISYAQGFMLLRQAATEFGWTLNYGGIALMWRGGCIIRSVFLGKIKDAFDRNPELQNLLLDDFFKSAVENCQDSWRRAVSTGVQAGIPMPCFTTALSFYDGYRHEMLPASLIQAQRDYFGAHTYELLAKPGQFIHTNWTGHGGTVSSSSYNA

[2] = target: Mitogen-activated protein kinase 7 (Homo sapiens) (UniProt Q13164); test: ERK5 transactivation activators in reporter cells, primary screen, cell-based, HTS (AID 1508626;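 active = luciferase signal above three times the same-plate solvent-only control wells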;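 also: luciferase driven by Gal4-ERK5 fusion binding five Gal4 sites before minimal TATA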); conditions: HeLa Gal4-ERK5 transactivation, 18 h, at 5 µM, stronger effect = higher value
Chain of Mitogen-activated protein kinase 7 (Homo sapiens) (Q13164 whole entry, looked up, the tested form may be a part): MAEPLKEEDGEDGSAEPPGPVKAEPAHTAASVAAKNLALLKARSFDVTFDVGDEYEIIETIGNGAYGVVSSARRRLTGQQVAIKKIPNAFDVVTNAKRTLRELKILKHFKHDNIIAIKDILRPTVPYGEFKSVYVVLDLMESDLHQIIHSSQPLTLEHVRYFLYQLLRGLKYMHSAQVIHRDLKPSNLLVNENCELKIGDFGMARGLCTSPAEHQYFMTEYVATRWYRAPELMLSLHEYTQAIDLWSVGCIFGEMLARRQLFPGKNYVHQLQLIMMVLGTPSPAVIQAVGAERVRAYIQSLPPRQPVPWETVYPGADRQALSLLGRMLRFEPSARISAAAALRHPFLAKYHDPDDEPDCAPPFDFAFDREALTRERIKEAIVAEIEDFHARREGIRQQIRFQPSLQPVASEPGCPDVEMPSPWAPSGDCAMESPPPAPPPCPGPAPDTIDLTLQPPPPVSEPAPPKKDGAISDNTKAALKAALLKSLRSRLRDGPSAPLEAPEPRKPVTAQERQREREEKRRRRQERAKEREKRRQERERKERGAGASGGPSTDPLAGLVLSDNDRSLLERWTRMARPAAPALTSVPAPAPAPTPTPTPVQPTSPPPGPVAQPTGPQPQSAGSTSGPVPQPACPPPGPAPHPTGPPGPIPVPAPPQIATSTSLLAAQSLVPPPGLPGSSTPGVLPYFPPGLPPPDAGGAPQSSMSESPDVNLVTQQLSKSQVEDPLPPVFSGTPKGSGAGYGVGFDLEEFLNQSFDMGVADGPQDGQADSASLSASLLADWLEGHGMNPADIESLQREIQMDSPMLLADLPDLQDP

[3] = liver-stage malaria parasite growth inhibition, primary screen, cell-based, HepG2, luciferase luminescence, HepG2 viability (AID 624349; in the data active = parasite load remaining mostly below about 12%, no sharp cut-off; inactive = mostly above about 10%;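 also: 100% = mean of DMSO negative control wells on the same plate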); conditions: P. berghei liver stage in HepG2, luciferase luminescence, concentration not given here; parasite load remaining: stronger effect = lower value; viability: measured here: HepG2 viability without parasites
[4] = Cy5 fluorescence interference with SSB-bound oligo, artefact control for HCV NS3 helicase inhibitor project, biochemical, NIH Clinical Collection, E. coli SSB (AID 743268; call rule not given here)
[5] = test system: Hepatitis C virus NS3 helicase; test: HCV NS3 helicase inhibitors, primary screen, biochemical, fluorescence polarization, NIH Clinical Collection (AID 743270; call rule not given here); conditions: NS3 helicase binding to Cy5-dT15 DNA, stronger effect = higher value, concentration not given here
[6] = target: Single-stranded DNA-binding protein (Escherichia coli (strain K12)) (UniProt P0AGE0); test: E. coli SSB displacement from DNA, counter-screen for HCV NS3 helicase inhibitor project, biochemical, fluorescence polarization, NIH Clinical Collection (AID 743271; in the data active = inhibition above about 28%); conditions: stronger effect = higher value, concentration not given here
[7] = fluorescence interference in NS3h assay format, artefact control for HCV NS3 helicase inhibitor project, biochemical, NIH Clinical Collection (AID 743272; call rule not given here;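 also: HCV NS3 helicase with a Cy5 labelled single stranded DNA probe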); conditions: fluorescence interference counterscreen, stronger effect = lower value
[8] = polyglutamine-triggered caspase-3 activation inhibitors, cell-based (AID 1583); conditions: polyglutamine-induced caspase-3 activation, cell assay; stronger effect = higher value;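 tested at 10 µM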
[9] = suppressors of polyQ aggregation in yeast, 75Q-TubU reporter (AID 1593); conditions: Yeast 75Q polyglutamine aggregation reporter
[10] = rescue of polyQ-huntingtin neuronal dysfunction in worms, whole organism, C. elegans mechanosensory neurons, N-terminal huntingtin (AID 1599); conditions: touch response, stronger effect = higher value
[11] = inhibitors of mitochondrial cytochrome c release, biochemical, purified mitochondria (AID 1603); conditions: stronger effect = lower value;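 also: mouse liver mitochondria challenged with calcium chloride; signal normalized to the plate average as 100%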
[12] = inhibitors of polyQ protein aggregation (AID 1604); conditions: polyglutamine-induced protein aggregation inhibition assay; stronger effect = higher value; tested at 2.5 µM
[13] = enhancers of glutamate uptake in motor neurons, MN-1 cell line (AID 1612); conditions: MN-1 motor neuron cells, stronger effect = higher value;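 also: tested at 1 µM final; 0% = mean of DMSO vehicle wells on each plate; positive means more glutamate uptake than control and negative means less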
[14] = reducers of polyQ inclusions in PC12 cells, cell-based, NGF-treated PC12, GFPQ80 (AID 1614); conditions: PC12 NGF-treated GFP-polyQ80 inclusion reduction;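 also: lower means fewer inclusions and 0 means no inclusions at all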
[15] = suppressors of polyglutamine aggregation in yeast, 75Q-TubH (AID 1616); conditions: S. cerevisiae 75Q-TubH polyglutamine aggregation suppression; stronger effect = higher value
[16] = protection against mutant huntingtin cytotoxicity, PC12 cells, LDH release (AID 1610); conditions: PC12 mutant huntingtin toxicity, final LDH at 4 uM, stronger effect = lower value

Structure (SMILES): CC(=O)CC(=O)CCC(=O)O
- inhibition [1]: 9.16% (inactive)
- luciferase signal [2]: 80 AU (inactive)

Structure (SMILES): CC=C1[C@H]2C=C(C)C[C@]1(N)c1ccc(=O)[nH]c1C2
- parasite load remaining [3]: 62.9% (inactive)
- viability [3]: 72.6%
- fluorescence ratio [4]: 0.99 (inactive)
- inhibition [5]: -2.84% (inactive)
- inhibition [6]: -1.97% (inactive)
- fluorescence ratio [7]: 0.96 (inactive)
- inhibition [1]: -0.222% (inactive)
- luciferase signal [2]: 44 AU (inactive)

Structure (SMILES): COC(=O)[C@]1(C)CCC[C@]2(C)c3ccc(C(C)C)cc3C(=O)CC12 (stereo partly drawn)
- inhibition [1]: 13.7% (inactive)
- luciferase signal [2]: 32 AU (inactive)

Structure (SMILES): CSCCC(N)C(=O)NC(CC(C)C)C(=O)NC(Cc1ccccc1)C(=O)O (stereo not drawn)
- inhibition [8]: 18.9%
- score [9]: 1.68
- rescue above control [10]: 2.33
- cytochrome c release ratio [11]: 0.77
- inhibition of aggregation [12]: 67.8%
- glutamate uptake change [13]: 4.95%
- inclusion score [14]: 2
- aggregation suppression score [15]: 1.32
- inhibition [1]: 9.25% (inactive)

Structure (SMILES): COC(=O)/C(=C1/OC(=O)C(c2ccccc2)=C1O)c1ccccc1
- inhibition [1]: 11.9% (inactive)
- luciferase signal [2]: 68 AU (inactive)

Structure (SMILES): C=C(C)CCCC(C)CCOC(C)=O (stereo not drawn)
- inhibition [1]: 8.09% (inactive)
- luciferase signal [2]: 68 AU (inactive)

Structure (SMILES): CC(C)=CCC1=C(O)c2ccccc2C(=O)C1=O
- inhibition [8]: -24.2%
- score [9]: 0.21
- rescue above control [10]: 6.74
- cytochrome c release ratio [11]: 0.7
- inhibition of aggregation [12]: 77.5%
- normalised LDH release [16]: 0.727
- glutamate uptake change [13]: -3.48%
- inclusion score [14]: 2
- aggregation suppression score [15]: 0.0579
- parasite load remaining [3]: 85.5% (inactive)
- viability [3]: 63.9%
- inhibition [1]: -1.8% (inactive)
- luciferase signal [2]: 60 AU (inactive)

Structure (SMILES): N[C@H](C(=O)O)[C@@H]1CC(Cl)=NO1
- inhibition [8]: -15.5%
- score [9]: 0.51
- rescue above control [10]: -2.47
- cytochrome c release ratio [11]: 0.83
- inhibition of aggregation [12]: 25.5%
- glutamate uptake change [13]: 6.6%
- inclusion score [14]: 1
- aggregation suppression score [15]: 0.115
- inhibition [1]: 7.5% (inactive)

Structure (SMILES): CC12CCC3c4ccc(OCc5ccccc5)cc4CCC3C1C[C@@H](O)[C@@H]2O (stereo partly drawn)
- inhibition [8]: -24.8%
- score [9]: -1.62
- rescue above control [10]: 18.3
- cytochrome c release ratio [11]: 1.14
- inhibition of aggregation [12]: 88.8%
- glutamate uptake change [13]: -1.58%
- aggregation suppression score [15]: -0.303
- inhibition [1]: -6.08% (inactive)

Structure (SMILES): CSCCC(NC=O)C(=O)NC(Cc1ccccc1)C(=O)O (stereo not drawn) (For-Met-Phe-OH; configuration not given here)
- inhibition [8]: 0.6%
- score [9]: 1.4
- rescue above control [10]: 4.29
- cytochrome c release ratio [11]: 1.19
- inhibition of aggregation [12]: 59.3%
- glutamate uptake change [13]: 0%
- inclusion score [14]: 2
- aggregation suppression score [15]: 0.985
- inhibition [1]: 6.92% (inactive)

Structure (SMILES): COC(=O)[C@@H]1OC(=O)[C@H]2O[C@@]23[C@@]1(C)CCC1[C@@]2(C)CCC(=O)C(C)(C)C2C[C@@H](OC(C)=O)[C@]13C (stereo partly drawn)
- inhibition [1]: 7.3% (inactive)
- luciferase signal [2]: 40 AU (inactive)

Structure (SMILES): CC1=C(/C=C/C(C)=C/C=C/C(C)=C/C=C/C=C(C)/C=C/C=C(C)/C=C/C2=C(C)C(=O)[C@@H](O)CC2(C)C)C(C)(C)C[C@H](O)C1=O
- inhibition [1]: -11.7% (inactive)
- luciferase signal [2]: 48 AU (inactive)

Structure (SMILES): CCOC(=O)C(Cc1ccc(O)cc1)NC(C)=O (stereo not drawn)
- inhibition [8]: -16.6%
- score [9]: 1.58
- rescue above control [10]: 3.83
- cytochrome c release ratio [11]: 0.88
- inhibition of aggregation [12]: -1.73%
- glutamate uptake change [13]: -5.84%
- inclusion score [14]: 2
- aggregation suppression score [15]: 0.981
- parasite load remaining [3]: 109% (inactive)
- viability [3]: 69%
- inhibition [1]: -22.2% (inactive)
- luciferase signal [2]: 72 AU (inactive)

Structure (SMILES): COC(=O)C(C)c1ccc(C(=O)c2cccs2)cc1 (stereo not drawn)
- parasite load remaining [3]: 119% (inactive)
- viability [3]: 76.5%
- inhibition [1]: -13.2% (inactive)
- luciferase signal [2]: 44 AU (inactive)

Structure (SMILES): C/C=C(/C)C(=O)O[C@@H]1c2c(ccc3ccc(=O)oc23)OC(C)(C)[C@@H]1OC(C)=O
- inhibition [1]: 4.61% (inactive)
- luciferase signal [2]: 56 AU (inactive)

Structure (SMILES): CC(=O)N1CCC[C@H]1C(=O)O
- inhibition [1]: 11.4% (inactive)
- luciferase signal [2]: 52 AU (inactive)

Structure (SMILES): NC(N)=NCCC[C@@H](NC(=O)[C@@H](N)Cc1ccc(O)cc1)C(=O)O
- inhibition [8]: -8.49%
- score [9]: 1.34
- rescue above control [10]: 13.2
- cytochrome c release ratio [11]: 0.94
- inhibition of aggregation [12]: 77%
- glutamate uptake change [13]: 17.2%
- inclusion score [14]: 2
- aggregation suppression score [15]: 1.22
- inhibition [1]: 7.11% (inactive)

Structure (SMILES): NC(=O)c1ccc[n+]([C@@H]2O[C@H](COP(=O)([O-])OP(=O)(O)OC[C@H]3O[C@@H](n4cnc5c(N)ncnc54)[C@H](OP(=O)(O)O)[C@@H]3O)[C@@H](O)[C@H]2O)c1
- inhibition [8]: 19.9%
- score [9]: 1.08
- rescue above control [10]: 9.74
- cytochrome c release ratio [11]: 0.78
- inhibition of aggregation [12]: -21.6%
- glutamate uptake change [13]: 16.5%
- inclusion score [14]: 2
- aggregation suppression score [15]: 0.975
- parasite load remaining [3]: 169% (inactive)
- viability [3]: 83.2%
- inhibition [1]: 16.2% (inactive)
- luciferase signal [2]: 32 AU (inactive)

Structure (SMILES): CC1(C)C(=O)C=C[C@@]2(C)C1C=C[C@]1(C)C2CC[C@@]2(C)[C@H](c3ccoc3)OC(=O)C3OC321 (stereo partly drawn)
- inhibition [1]: -14.8% (inactive)
- luciferase signal [2]: 40 AU (inactive)

Structure (SMILES): O=C(Cc1ccccc1)NO
- inhibition [1]: -18.4% (inactive)
- luciferase signal [2]: 68 AU (inactive)

Structure (SMILES): N[C@@H](CCC(=O)N[C@@H](CSC(CC(=O)O)C(=O)O)C(=O)NCC(=O)O)C(=O)O (stereo partly drawn)
- inhibition [1]: 6.35% (inactive)
- luciferase signal [2]: 68 AU (inactive)

Structure (SMILES): CSCCC(NC=O)C(=O)NC(C)C(=O)O (stereo not drawn)
- inhibition [8]: 3.66%
- score [9]: 1.03
- rescue above control [10]: 3.86
- cytochrome c release ratio [11]: 1.14
- inhibition of aggregation [12]: 81.6%
- glutamate uptake change [13]: 9.47%
- inclusion score [14]: 2
- aggregation suppression score [15]: 1.3
- inhibition [1]: 11.9% (inactive)

Structure (SMILES): O=C(O)c1cc(O)ccc1O
- inhibition [8]: -0.2%
- score [9]: 0.92
- rescue above control [10]: -5.86
- cytochrome c release ratio [11]: 0.99
- inhibition of aggregation [12]: 72.2%
- glutamate uptake change [13]: -11.6%
- inclusion score [14]: 2
- aggregation suppression score [15]: 0.337
- inhibition [1]: -15.2% (inactive)

Structure (SMILES): CO[C@H]1C=C[C@@]23c4cc5c(cc4CN(C[C@@H]2O)[C@H]3C1)OCO5
- inhibition [1]: 13.8% (inactive)
- luciferase signal [2]: 44 AU (inactive)

Structure (SMILES): CCC(=O)OC1[C@@H]2CC3=C4CC(=O)O[C@@H](c5ccoc5)[C@]4(C)CCC3[C@@](C)(C2=O)[C@@H](CC(=O)OC)C1(C)C (stereo partly drawn)
- inhibition [1]: -1.17% (inactive)
- luciferase signal [2]: 20 AU (inactive)

Structure (SMILES): CSCCC(NC=O)C(=O)NC(CC(C)C)C(=O)NC(Cc1ccccc1)C(=O)O (stereo not drawn)
- score [9]: 1
- rescue above control [10]: 6.28
- cytochrome c release ratio [11]: 1.31
- inhibition of aggregation [12]: 53.9%
- glutamate uptake change [13]: 14.5%
- inclusion score [14]: 1
- aggregation suppression score [15]: 1.49
- inhibition [1]: 3.38% (inactive)

Structure (SMILES): CCC(C)C(N)C(=O)N1CCCC1C(=O)NC(C(=O)O)C(C)CC (stereo not drawn)
- inhibition [8]: -6.01%
- score [9]: 1.3
- rescue above control [10]: 1.96
- cytochrome c release ratio [11]: 0.74
- inhibition of aggregation [12]: 14.9%
- glutamate uptake change [13]: 11.9%
- inclusion score [14]: 2
- aggregation suppression score [15]: 1.44
- inhibition [1]: -1.23% (inactive)

Structure (SMILES): CCOC(=O)CCCCCCCCCCCCC1C=CCC1 (stereo not drawn)
- inhibition [8]: -0.73%
- score [9]: -0.7
- rescue above control [10]: -1.18
- cytochrome c release ratio [11]: 1.01
- inhibition of aggregation [12]: 55.1%
- glutamate uptake change [13]: -2.82%
- inclusion score [14]: 2
- aggregation suppression score [15]: 0.251
- inhibition [1]: 2.03% (inactive)
- luciferase signal [2]: 116 AU (inactive)

Structure (SMILES): NCCCCC(N)C(=O)NC(Cc1ccc(O)cc1)C(=O)NC(CCCCN)C(=O)O (stereo not drawn) (H-Lys-Tyr-Lys-OH; configuration not given here)
- inhibition [8]: -30.8%
- score [9]: 3.85
- rescue above control [10]: 16.1
- cytochrome c release ratio [11]: 0.94
- inhibition of aggregation [12]: 37.2%
- glutamate uptake change [13]: -3.42%
- inclusion score [14]: 1
- aggregation suppression score [15]: 1.25
- inhibition [1]: 13.2% (inactive)
